Measurements as given in the supplement of paper PMC10849652.
The full data set covers some 8,800 targets. This sample favours those with a hit. About 0.5% of all pairs of compound and target were hits.

Experiments:
Experiment in all cases: log2 fold change, soluble protein after heating vs DMSO (PISA); higher = thermal stabilisation; K562 lysate, 10 uM; active = over 0.2 and 3.5 SD of the protein, either way, in both replicates (recomputed)
[1] = compound: C1=CC=C(C=C1)[C@H](COC2=CC3=C(C=C2)NC(=O)N3)NC(=O)C4=CC=CN(C4=O)CC5=CC(=C(C=C5)F)F
Outline: (§1)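 Values give the log-two fold change in thermal stability against solvent controls, from duplicates. Crude K562 extract at 1 mg/mL protein, made by dounce homogenisation in PBS pH 7.4 with 1 mM MgCl2, was treated with 10 μM compound for 30 min. After 3 min heating across 48°C-58°C, aliquots were pooled, adjusted to 0.5% NP-40 at 4°C and centrifuged at 21,000xg for 90 min. The supernatant was measured by TMTpro 16plex LC-MS/MS with channel sums equalised.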

[2] = compound: CC1=C(SC2=C1C(=N[C@H](C3=NN=C(N32)C)CC(=O)N)C4=CC=C(C=C4)Cl)C
Outline: as §1

[3] = compound: CC1=C2C(=CC=C1)N=C(N(C2=O)C3=CC=CC=C3C)CN4C=NC5=C(N=CN=C54)N
Outline: as §1

[4] = compound: Cc1sc2c(c1C)C(c1ccc(Cl)cc1)=N[C@@H](CC(=O)OC(C)(C)C)c1nnc(C)n1-2
Outline: as §1

[5] = compound: c1ccc([C@@H]2C[C@H]2NC2CCNCC2)cc1
Outline: as §1

Measured: log2 fold change

PTPN2 (UniProt P17706)
inactive: [1] -0.031 | [2] 0.017 | [3] 0.023 | [4] 0.007 | [5] 0.012

PGLS (UniProt O95336)
inactive: [1] -0.063 | [2] -0.06 | [3] 0.094 | [4] -0.04 | [5] 0.095

PCIF1 (UniProt Q9H4Z3)
UniProt Q9H4Z3, sequence (Q9H4Z3 whole entry, looked up): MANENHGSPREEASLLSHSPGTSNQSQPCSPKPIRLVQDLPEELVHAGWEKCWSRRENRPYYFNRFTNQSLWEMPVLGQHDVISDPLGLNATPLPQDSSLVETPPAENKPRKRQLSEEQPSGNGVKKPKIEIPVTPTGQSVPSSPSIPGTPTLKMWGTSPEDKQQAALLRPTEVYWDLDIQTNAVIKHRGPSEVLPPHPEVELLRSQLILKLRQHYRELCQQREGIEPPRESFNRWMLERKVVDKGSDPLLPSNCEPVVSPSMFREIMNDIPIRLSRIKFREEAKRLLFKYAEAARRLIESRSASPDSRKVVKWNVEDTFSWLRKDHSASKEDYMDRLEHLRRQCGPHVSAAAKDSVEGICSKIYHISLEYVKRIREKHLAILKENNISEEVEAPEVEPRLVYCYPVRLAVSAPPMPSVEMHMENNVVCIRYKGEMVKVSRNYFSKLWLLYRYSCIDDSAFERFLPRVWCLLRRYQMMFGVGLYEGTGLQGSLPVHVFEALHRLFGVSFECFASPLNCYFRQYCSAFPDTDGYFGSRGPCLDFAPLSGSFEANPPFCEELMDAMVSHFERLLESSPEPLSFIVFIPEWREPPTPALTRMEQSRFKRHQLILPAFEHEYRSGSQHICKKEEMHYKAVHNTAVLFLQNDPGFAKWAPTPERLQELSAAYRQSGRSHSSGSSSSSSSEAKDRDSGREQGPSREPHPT
inactive: [1] -0.015 | [2] -0.013 | [3] 0.026 | [4] 0.066 | [5] -0.111

QKI (UniProt Q96PU8)
inactive: [1] -0.071 | [2] -0.001 | [3] -0.023 | [4] 0.04 | [5] -0.034

PIR (UniProt O00625)
inactive: [1] -0.013 | [2] 0.017 | [3] 0.026 | [4] 0.009 | [5] 0.06

PICALM (UniProt H0YEH1)
inactive: [1] 0.018 | [2] -0.027 | [3] -0.138 | [4] 0.075 | [5] -0.303

PKN1 isoform 2 (UniProt Q16512)
UniProt Q16512, sequence (Q16512 whole entry, looked up): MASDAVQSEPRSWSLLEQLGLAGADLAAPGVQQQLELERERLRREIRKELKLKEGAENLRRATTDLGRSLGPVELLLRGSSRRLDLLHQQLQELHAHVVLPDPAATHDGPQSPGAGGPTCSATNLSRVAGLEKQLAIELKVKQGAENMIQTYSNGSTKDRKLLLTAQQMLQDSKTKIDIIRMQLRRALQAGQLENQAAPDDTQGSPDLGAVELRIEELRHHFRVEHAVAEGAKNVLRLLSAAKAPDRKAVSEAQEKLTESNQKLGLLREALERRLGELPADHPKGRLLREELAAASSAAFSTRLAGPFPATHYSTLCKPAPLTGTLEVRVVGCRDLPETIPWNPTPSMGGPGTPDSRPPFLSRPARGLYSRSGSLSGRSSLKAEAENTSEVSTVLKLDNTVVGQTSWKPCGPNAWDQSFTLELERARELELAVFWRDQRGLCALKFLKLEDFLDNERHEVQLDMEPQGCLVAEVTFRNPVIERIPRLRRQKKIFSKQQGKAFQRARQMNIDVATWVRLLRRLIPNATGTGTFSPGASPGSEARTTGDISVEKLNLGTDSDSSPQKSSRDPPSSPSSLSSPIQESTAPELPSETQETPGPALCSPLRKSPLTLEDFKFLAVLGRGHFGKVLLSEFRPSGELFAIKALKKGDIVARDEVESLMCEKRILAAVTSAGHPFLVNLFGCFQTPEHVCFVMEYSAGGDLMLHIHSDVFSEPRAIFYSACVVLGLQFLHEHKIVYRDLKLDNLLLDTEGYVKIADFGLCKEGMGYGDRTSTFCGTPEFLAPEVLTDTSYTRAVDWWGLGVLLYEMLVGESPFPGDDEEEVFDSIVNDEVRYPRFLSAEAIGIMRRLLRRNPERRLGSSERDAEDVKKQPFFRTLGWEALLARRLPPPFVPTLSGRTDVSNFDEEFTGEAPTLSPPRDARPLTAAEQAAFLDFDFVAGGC
inactive: [1] -0.003 | [2] 0.017 | [3] 0.023 | [4] 0.029 | [5] 0.022

PTPN7 isoform 3 (UniProt P35236)
UniProt P35236, sequence (P35236 whole entry, looked up): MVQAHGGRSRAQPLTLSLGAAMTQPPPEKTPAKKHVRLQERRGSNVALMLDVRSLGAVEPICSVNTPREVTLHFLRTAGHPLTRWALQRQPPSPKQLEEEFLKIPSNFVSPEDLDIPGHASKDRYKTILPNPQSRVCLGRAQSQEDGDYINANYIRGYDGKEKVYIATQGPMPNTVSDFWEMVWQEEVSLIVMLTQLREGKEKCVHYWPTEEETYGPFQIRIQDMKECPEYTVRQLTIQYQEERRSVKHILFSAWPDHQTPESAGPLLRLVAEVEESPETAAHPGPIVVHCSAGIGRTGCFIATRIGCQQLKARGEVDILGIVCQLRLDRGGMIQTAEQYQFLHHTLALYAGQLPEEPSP
inactive: [1] -0.028 | [2] 0.002 | [3] -0.031 | [4] 0.015 | [5] -0.012

PTS (UniProt Q03393)
active: [2] -0.274
inactive: [1] -0.024 | [3] 0.032 | [4] -0.093 | [5] 0.022

PGPEP1 (UniProt Q9NXJ5)
UniProt Q9NXJ5, sequence (Q9NXJ5 whole entry, looked up): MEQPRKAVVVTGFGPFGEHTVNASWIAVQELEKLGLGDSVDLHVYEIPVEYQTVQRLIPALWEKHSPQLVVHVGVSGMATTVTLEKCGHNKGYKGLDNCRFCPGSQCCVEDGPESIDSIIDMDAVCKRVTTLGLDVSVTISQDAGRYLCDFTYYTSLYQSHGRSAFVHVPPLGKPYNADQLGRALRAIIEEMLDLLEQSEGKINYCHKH
inactive: [1] 0.027 | [2] -0.071 | [3] -0.013 | [4] -0.025 | [5] 0.012

PRKACB isoform 2 (UniProt P22694)
inactive: [1] -0.042 | [2] -0.004 | [3] -0.018 | [4] -0.009 | [5] 0.019

PGGT1B (UniProt P53609)
inactive: [1] -0.055 | [2] 0.021 | [3] -0.013 | [4] -0.004 | [5] 0.064

PFAS (UniProt O15067)
inactive: [1] 0.007 | [2] 0.017 | [3] 0.02 | [4] 0.042 | [5] 0.023

PCBP2 isoform 8 (UniProt Q15366)
inactive: [1] 0.098 | [2] 0.065 | [3] -0.038 | [4] -0.044 | [5] -0.101

PHOSPHO2 (UniProt Q8TCD6)
inactive: [1] -0.029 | [2] 0.02 | [3] 0.046 | [4] -0.053 | [5] 0.061

PIK3C3 (UniProt Q8NEB9)
inactive: [1] -0.041 | [2] -0.032 | [3] -0.036 | [4] -0.014 | [5] -0.114

PUS3 (UniProt Q9BZE2)
UniProt Q9BZE2, sequence (Q9BZE2 whole entry, looked up): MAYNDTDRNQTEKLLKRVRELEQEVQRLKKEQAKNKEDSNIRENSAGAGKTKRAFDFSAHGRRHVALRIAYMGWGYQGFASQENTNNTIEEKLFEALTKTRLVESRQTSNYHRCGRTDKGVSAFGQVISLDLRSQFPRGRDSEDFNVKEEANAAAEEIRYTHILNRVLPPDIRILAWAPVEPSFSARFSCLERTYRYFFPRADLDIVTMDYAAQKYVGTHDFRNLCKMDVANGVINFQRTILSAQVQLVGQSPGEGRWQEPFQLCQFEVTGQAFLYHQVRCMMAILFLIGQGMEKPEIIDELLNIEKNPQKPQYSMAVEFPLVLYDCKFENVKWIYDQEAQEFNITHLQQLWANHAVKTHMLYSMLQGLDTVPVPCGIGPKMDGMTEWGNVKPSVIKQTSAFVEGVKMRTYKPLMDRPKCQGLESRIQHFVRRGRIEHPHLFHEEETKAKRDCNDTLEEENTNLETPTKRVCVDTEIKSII
inactive: [1] -0.006 | [2] -0.089 | [3] -0.073 | [4] 0.082 | [5] 0.135

PPP3CA isoform 2 (UniProt Q08209)
inactive: [1] -0.026 | [2] -0.115 | [3] -0.017 | [4] 0.004 | [5] 0.043

PRRC2A (UniProt P48634)
inactive: [1] -0.047 | [2] 0.003 | [3] 0.001 | [4] 0.017 | [5] -0.02

PDCD4 (UniProt Q53EL6)
UniProt Q53EL6, sequence (Q53EL6 whole entry, looked up): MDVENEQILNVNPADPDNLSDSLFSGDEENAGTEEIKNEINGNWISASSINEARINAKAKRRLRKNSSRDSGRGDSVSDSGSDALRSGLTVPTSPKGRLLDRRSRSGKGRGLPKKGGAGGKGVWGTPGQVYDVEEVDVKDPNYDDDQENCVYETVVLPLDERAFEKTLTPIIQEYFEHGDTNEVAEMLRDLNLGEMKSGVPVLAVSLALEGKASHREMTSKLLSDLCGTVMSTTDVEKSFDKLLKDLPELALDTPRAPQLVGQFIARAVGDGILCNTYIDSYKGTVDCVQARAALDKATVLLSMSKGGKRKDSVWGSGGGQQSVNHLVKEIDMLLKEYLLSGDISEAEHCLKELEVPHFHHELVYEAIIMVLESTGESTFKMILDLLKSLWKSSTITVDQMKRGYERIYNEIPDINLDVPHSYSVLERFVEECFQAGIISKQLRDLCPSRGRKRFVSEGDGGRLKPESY
inactive: [1] -0.026 | [2] 0.005 | [3] -0.007 | [4] 0.002 | [5] 0.001

PEX2 (UniProt P28328)
inactive: [1] -0.243 | [2] 0.053 | [3] -0.048 | [4] 0.116 | [5] -0.365

PIGO (UniProt Q8TEQ8)
UniProt Q8TEQ8, sequence (Q8TEQ8 whole entry, looked up): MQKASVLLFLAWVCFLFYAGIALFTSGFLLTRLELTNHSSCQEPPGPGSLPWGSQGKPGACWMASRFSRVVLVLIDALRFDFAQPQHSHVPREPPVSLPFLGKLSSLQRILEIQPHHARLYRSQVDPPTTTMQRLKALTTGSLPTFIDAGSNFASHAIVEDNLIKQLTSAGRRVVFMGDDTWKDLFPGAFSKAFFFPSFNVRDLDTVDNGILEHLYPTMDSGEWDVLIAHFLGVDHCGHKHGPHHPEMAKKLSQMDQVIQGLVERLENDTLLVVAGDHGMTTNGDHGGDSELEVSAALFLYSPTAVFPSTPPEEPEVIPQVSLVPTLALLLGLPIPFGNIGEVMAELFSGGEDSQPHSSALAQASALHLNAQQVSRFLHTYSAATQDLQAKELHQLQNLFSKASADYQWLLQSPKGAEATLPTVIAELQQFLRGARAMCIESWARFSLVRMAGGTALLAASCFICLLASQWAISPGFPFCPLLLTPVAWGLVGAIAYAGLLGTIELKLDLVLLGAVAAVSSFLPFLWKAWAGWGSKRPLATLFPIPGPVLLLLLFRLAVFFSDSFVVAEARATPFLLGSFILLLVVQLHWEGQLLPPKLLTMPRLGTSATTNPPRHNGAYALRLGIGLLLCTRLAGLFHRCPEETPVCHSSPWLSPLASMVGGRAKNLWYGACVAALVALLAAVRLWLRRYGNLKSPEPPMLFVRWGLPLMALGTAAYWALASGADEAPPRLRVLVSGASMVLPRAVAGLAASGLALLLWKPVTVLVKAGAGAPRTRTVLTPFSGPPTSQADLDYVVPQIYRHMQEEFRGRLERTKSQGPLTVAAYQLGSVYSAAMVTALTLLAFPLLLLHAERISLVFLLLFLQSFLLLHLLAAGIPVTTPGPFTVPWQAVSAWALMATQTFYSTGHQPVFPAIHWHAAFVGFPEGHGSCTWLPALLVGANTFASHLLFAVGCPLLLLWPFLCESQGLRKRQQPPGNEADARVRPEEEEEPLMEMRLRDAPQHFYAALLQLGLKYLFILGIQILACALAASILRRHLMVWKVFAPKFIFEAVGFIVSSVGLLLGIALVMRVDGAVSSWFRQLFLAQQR
inactive: [1] -0.098 | [2] -0.058 | [3] -0.014 | [4] -0.023 | [5] 0.039

PDCD10 (UniProt Q9BUL8)
UniProt Q9BUL8, sequence (Q9BUL8 whole entry, looked up): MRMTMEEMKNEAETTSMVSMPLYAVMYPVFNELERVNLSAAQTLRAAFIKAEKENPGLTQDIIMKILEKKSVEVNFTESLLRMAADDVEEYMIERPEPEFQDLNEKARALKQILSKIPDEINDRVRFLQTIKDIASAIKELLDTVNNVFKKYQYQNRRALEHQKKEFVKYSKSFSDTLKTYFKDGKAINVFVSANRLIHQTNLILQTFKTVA
inactive: [1] -0.005 | [2] 0.02 | [3] -0.013 | [4] -0.042 | [5] -0.064

PFKFB3 isoform 4 (UniProt Q16875)
UniProt Q16875, sequence (Q16875 whole entry, looked up): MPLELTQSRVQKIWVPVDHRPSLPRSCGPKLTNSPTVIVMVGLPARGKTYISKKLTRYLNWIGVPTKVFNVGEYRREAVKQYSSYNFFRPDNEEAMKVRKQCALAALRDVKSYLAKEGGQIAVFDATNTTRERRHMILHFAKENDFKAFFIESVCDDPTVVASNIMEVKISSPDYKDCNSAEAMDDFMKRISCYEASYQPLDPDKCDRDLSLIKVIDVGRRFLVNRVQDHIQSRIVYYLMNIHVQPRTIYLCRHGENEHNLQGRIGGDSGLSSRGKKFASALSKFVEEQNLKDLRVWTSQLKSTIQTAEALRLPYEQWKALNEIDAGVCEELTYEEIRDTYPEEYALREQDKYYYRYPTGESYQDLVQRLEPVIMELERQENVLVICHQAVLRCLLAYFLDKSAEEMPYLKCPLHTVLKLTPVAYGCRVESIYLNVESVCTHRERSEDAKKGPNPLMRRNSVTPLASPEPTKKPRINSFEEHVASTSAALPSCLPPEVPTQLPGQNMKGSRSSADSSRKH
inactive: [1] -0.04 | [2] 0.047 | [3] 0.057 | [4] 0.018 | [5] 0.041
